Bioassay records: PubChem BioAssay, several laboratories
ROMK primary: modulators of human ROMK potassium channel; P48048; Tet-inducible ROMK, thallium flux fluorescence; actives lie on both sides; B-score at 10 µM; 130,000 compounds, 2% hits; AID 1918;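 active = signal ratio slope over the read window, or its plate-corrected B-score, at least 3 SD from the plate mean, either direction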;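 note: B-score of the F/F0 ratio slope over 7 to 12 s after thallium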
Target sequence (P48048 whole entry, looked up): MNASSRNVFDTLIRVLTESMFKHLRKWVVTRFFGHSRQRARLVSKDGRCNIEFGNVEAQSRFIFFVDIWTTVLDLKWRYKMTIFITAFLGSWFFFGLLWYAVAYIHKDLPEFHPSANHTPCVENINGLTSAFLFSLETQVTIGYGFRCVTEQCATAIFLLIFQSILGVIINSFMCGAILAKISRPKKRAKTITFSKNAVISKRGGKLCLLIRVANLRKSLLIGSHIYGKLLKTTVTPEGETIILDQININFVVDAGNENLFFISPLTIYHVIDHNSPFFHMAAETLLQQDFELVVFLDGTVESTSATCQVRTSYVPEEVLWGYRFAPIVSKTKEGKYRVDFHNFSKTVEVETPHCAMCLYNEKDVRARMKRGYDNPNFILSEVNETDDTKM
14-3-3 Bad inh: disrupts binding of bovine 14-3-3 zeta to phospho-Bad peptide; 220,000 compounds, 0.71% hits; P63103; TR-FRET 14-3-3zeta/Dy647-pBad peptide displacement, 1 h; inhibition, % at 21.7 µM; AID 781;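 active = inhibition above about 70%, limit read from the data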;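 note: 0% = full 14-3-3 plus peptide FRET controls and 100% = background without 14-3-3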
L929 necroptosis: L929 zVAD cell death inhibition | L929 zVAD necroptosis rescue, ATP luminescence, 24 h; with zVAD 60 µM | viability rescue, % at 10 µM | 220,000 compounds, 0.38% hits | AID 1377;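 active = activation, scaled between plate controls, above about 75%, limit read from the data; inactive = activation under that limit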;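 note: 0% = zVAD with DMSO and 100% = DMSO alone without zVAD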
TNF death inh: TNF-alpha cell death inhibition in Jurkat FADD-/- cells; Jurkat FADD-/- TNF necroptosis rescue, ATP luminescence, 24 h; 0 = TNF only, 100 = no-TNF cells; activation (protection from cell death), % at 10 µM; 220,000 compounds, 0.068% hits;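 active = activation, meaning protection from cell death, of at least 50% relative to plate controls; inactive = activation below 50%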;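 note: necroptosis triggered by 40 ng/mL TNF-alpha added together with compound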
Efa HMGR inh: inhibitors of class II HMG-CoA reductase from Enterococcus faecalis; purified E. faecalis HMGR, NADPH absorbance 340 nm kinetic; inhibition, % at 10 µM; 190,000 compounds, 0.41% hits; AID 1066;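 active = inhibition above a set limit, the median over all tested compounds plus 3 SD, cut at about 9.5% in these data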;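 note: enzyme runs in reverse so mevalonate oxidation gives rising NADPH absorbance; 0% = complete reaction with DMSO and 100% = background rate lacking mevalonate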
Calpain2 inh: calpain II (pig) inhibition; purified calpain II, fluorogenic peptide substrate, 30 min; inhibition, % at 16 µM; 220,000 compounds, 0.37% hits;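 active = inhibition above about 50%, limit read from the data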
zVAD death conf: confirmed blocker of zVAD induced death in L929 cells. 760 compounds, 16% hits. AID 463117. activation (protection from necroptosis), % at 10 µM. L929 zVAD-induced necroptosis rescue, ATP luminescence, 24 h. shares compounds with L929 necroptosis;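 active = mean protection from necroptosis of at least 50% over duplicate tests; inactive = mean protection below 50%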;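 note: 0% = cells with zVAD alone and 100% = vehicle cells without zVAD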
Numbers without * were called inactive; . = no result given; [ ] = remark or other dose. Most compounds without a hit are left out; they make up all but 3% or so of the library.

SMILES	ROMK primary	14-3-3 Bad inh	L929 necroptosis	TNF death inh	Efa HMGR inh	Calpain2 inh	zVAD death conf
CN(c1cccc(NC(=O)CSc2ccc(Cl)cc2)c1)S(C)(=O)=O	-1.1	6	75*	-7	-5	8	3
O=C1CC(NCCC2=CCCCC2)C(=O)N1c1cccc(Cl)c1Cl (centres undefined)	.	-1	0	0	1	-3	.
CCOc1ccc2nc(NC(=O)C3CCN(S(=O)(=O)c4cnc[nH]4)CC3)sc2c1	.	-6	83*	0	-5	2	10
COc1ccc(Cn2c(=O)c3c(nc(NCCO)n3C)n(C)c2=O)cc1	-0.29	0	1	-1	2	18	.
O=C(Nc1nc(-c2ccccc2)cs1)c1ccccc1NS(=O)(=O)c1ccc(F)cc1	-1.1	13	3	-10	0	-57	.
O=C(CN1CCOCC1)Nc1nc2ccc(Br)cc2s1	.	5	77*	4	-2	-9	16
CCOc1ccc(/C=N/Nc2ccccn2)cc1	-0.055	-14	78*	12	-2	1	4
COc1ccc(/C=N/Nc2cc(OC)ncn2)cc1	.	4	78*	6	-2	0	28
COC(=O)N/N=C/c1ccc(-c2ccc(C)c(Cl)c2)o1	.	7	1	2	-2	18	.
Cc1cc(C(=O)OCC(=O)NCc2ccccc2Cl)c(C)o1	0.59	72*	0	1	-3	23	.
[O-][n+]1cccc2ncc3cscc3c21	0.086	-10	1	0	-1	-20	.
COc1ccccc1CNC(=O)COC(=O)c1cc(C)oc1C	-0.42	-3	0	0	-1	-6	.
Cc1ccc(OCCCC(=O)NCc2ccco2)cc1	.	-1	0	-2	-7	16	.
Cc1nn(Cc2ccccc2)c(Cl)c1/C=C/C(=O)OCC(=O)N1CCCC1=O	0.49	-13	1	1	-4	-24	.
Cc1ccc2c(CC(=O)Nc3cccc(S(=O)(=O)N4CCOCC4)c3)coc2c1	-0.85	3	0	1	3	51*	.
O=C(CCl)N1c2ccccc2OCC1c1ccccc1 (centres undefined)	.	2	90*	-15	-5	-3	3
N/C(=N\NC(=O)Nc1ccc(Cl)cc1)c1ccccn1	.	-10	81*	1	.	5	3
Cc1cc(C(=O)OCn2nnc3ccccc3c2=O)c(C)n1-c1ccccc1	1.5	-12	0	-5	-4	20	.
O=c1c(CN2CCN(c3ccccn3)CC2)coc2ccccc12	0.012	-1	0	1	-3	-5	.
O=S(=O)(NCc1ccc(Cl)cc1)c1cccc2cccnc12	0.95	3	0	5	.	-6	.
COC(=O)[C@@]1(Cc2ccc(F)cc2)[C@H]2c3cc(C(=O)N(C)C)n(Cc4ccc(OC(F)(F)F)cc4)c3C[C@H]2CN1C(=O)c1ccccc1	-1.9	-6	2	0	-5	-70	.
Cn1c(=O)c2[nH]c(N3CCN(c4ccccn4)CC3)nc2n(C)c1=O	0.46	-8	75*	3	-5	-18	2
Cc1ccc(C)c(S(=O)(=O)N/N=C2/CCCc3ccccc32)c1	1.7	12	0	-1	-12	41	.
Cn1cnnc1Sc1ccc(/C=C/C(=O)c2ccc(O)cc2)cc1[N+](=O)[O-]	0.94	21	1	-2	-2	16	.
Cn1ncc2c(Nc3ccc4ccccc4c3)ncnc21	-0.88	5	92*	-3	-3	24	3
SMILES	ROMK primary	14-3-3 Bad inh	L929 necroptosis	TNF death inh	Efa HMGR inh	Calpain2 inh	zVAD death conf
Cc1c(Cl)cccc1NC(=O)[C@@H](NC(=O)c1ccccc1Cl)C(C)C	-0.7	22	1	1	-3	34	.
O=[N+]([O-])c1ncn(Cc2c(Cl)cccc2Cl)n1	.	-2	94*	96*	-6	9	4
Cc1ccc(N=Nc2c(N)[nH]n3c(=O)cc(C)nc23)cc1	.	-9	76*	2	1	3	0
O=c1nc2cccc3c2=c(/c1=C(\O)c1ccccc1)c1ccccc1c3=O	-0.8	4	80*	3	-2	29	0
CCOC(=O)c1c(NC(=O)CSc2nnc(-c3ccccc3)o2)sc(C(C)=O)c1C	.	-17	-1	-2	1	-13	.
O=C(Cn1nnc(-c2ccc(NC(=O)c3ccccc3F)cc2)n1)NCc1ccc(F)cc1	.	49	84*	3	.	-46	38
Clc1ccc(/C=N/Nc2ccccn2)cc1	0.72	-5	81*	18	-1	-2	45
COc1ccc(S(=O)(=O)N2CCCC(C(=O)NCCC(C)C)C2)cc1 (centres undefined)	-0.89	-11	1	2	1	37	.
CCOC(=O)Cn1c(=NC(=O)c2sc3ccccc3c2Cl)sc2cc(S(N)(=O)=O)ccc21	-0.026	79*[fluorescence artefact?]	1	2	-7	38	.
CCCc1[nH]nc2c1C(c1cc(OC)cc(OC)c1)C(C#N)=C(N)O2 (centres undefined)	-0.019	-11	0	0	-6	-12	.
On1onc2c3cc(-c4ccccc4)nc3ccc21	.	3	23	-8	0	82*	.
CCC(=O)Nc1ccc(C(=O)NNC(=O)COc2cc(C)ccc2C)cc1	.	4	85*	1	-3	16	45
COc1ccc(C(=O)Nc2ccc(-c3nnn(CC(=O)NCc4ccco4)n3)cc2)cc1	.	23	77*	-4	.	-4	36
CCN1CCN(c2ccc(NC(=O)c3cccc(F)c3)cc2Cl)CC1	0	-4	68	7	10*	-14	.
COc1ccc(S(=O)(=O)N(CC(=O)N/N=C/c2cccs2)c2cc(C)cc(C)c2)cc1OC	.	7	1	-10	3	-148	.
Cc1cc(C(=O)NCc2ccc(S(N)(=O)=O)cc2)ccc1[N+](=O)[O-]	-0.16	4	0	1	-6	18	.
Cc1ccc2[nH]cc(C(=O)CN3CCN(C)CC3)c2c1	.	-5	0	1	-4	-10	.
CC(C)On1c(SCC(=O)N(C)C)nc2ccccc2c1=O	0.068	4	1	1	.	-14	.
COc1ccc2nc(NC(=O)C3CCN(S(=O)(=O)c4cccs4)CC3)sc2c1	0.081	15	79*	0	-4	-57	31
CCOC(=O)N1CCN(C(=O)c2ccc(NS(C)(=O)=O)cc2)CC1	.	-10	0	-1	-1	50*	.
CC(C)C(=O)Nc1ncc(C(F)(F)F)cc1Cl	.	6	0	1	-1	-7	.
Cc1ccc(-n2c(C)cc(/C=N/NC(=O)CC3(C)OCCO3)c2C)c(C)c1	1.6	-12	-2	-5	1	24	.
Cc1cnc(N)c2c(=O)oc3ccccc3c12	.	2	84*	-1	0	-105	3
CCCCOC(=O)C[N+](C)(C)CCOC1CC2CCC1(C)C2(C)C (centres undefined)	.	-1	1	1	-8	0	.
Cc1ccc(-c2nc3cccnc3s2)cc1NC(=O)c1ccco1	-0.01	.	0	-2	.	.	.
CN(C)S(=O)(=O)Oc1ccc(C(=O)Nc2cccc(C(F)(F)F)c2)cc1	0.41	-5	79*	-4	2	22	3
